This is part of a sample that, as a whole, favours compounds with a hit. Of some 83,000 tested, about 20% had one in any assay.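 The endpoint reported here, percent growth, reads 100 for growth as untreated, 0 for no net growth and -100 for all cells dead.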 Calls of active or inactive are those of the source. Rule for the calls: active = growth percent below 10; inactive = the rest.

Test in all cases: NCI-60 one-dose screen, 48 h (100 = growth as untreated, 0 = no growth, -100 = all killed)
Conditions in all cases: 10 µM unless noted

Assay [1] has as its system T-47D breast.
The subject of assay [2] is BT-549 breast.
The subject of assay [3] is MDA-MB-435 melanoma.
In assay [4] the test system is SW-620 colon.
The subject of assay [5] is MCF7 breast.
Assay [6] has as its system HCT-116 colon.
Assay [7] deals with HCC-2998 colon.
Assay [8] deals with KM12 colon.

Consider `O=C(O)c1cn(C2CC2)c2cc(N3CCN(C(=O)C[n+]4cccc5ccccc54)CC3)c(F)cc2c1=O`, for which the growth in assay [1] is 74% (inactive); in assay [2] it was 75.8% (inactive); in assay [3], 59.5% (inactive); in assay [4], -17.2% (active); in assay [5] it was 45.2% (inactive); in assay [6] it was 23.7% (inactive). Moreover, the growth is 106% (inactive) in assay [7] and 92.3% (inactive) in assay [8].

`O=C1/C(=C/c2ccc(O)cc2)COc2ccc(-c3ccccc3)cc21`: the growth in assay [1] is 30.8% (inactive); in assay [2], 80.9% (inactive); in assay [3], 60.7% (inactive); in assay [4] it was 76.4% (inactive); in assay [5] it was 34.2% (inactive); in assay [6], 32.1% (inactive). For the same compound, the growth in assay [7] is 82% (inactive); in assay [8], 19.4% (inactive).

For the compound `O=C1Nc2cc(-c3ccncc3)ccc2/C1=C/c1ccc[nH]1`, the growth in assay [1] is -20.9% (active); in assay [2], 24.4% (inactive); in assay [3], 100% (inactive); in assay [4] it was 105% (inactive); in assay [5], 21% (inactive); in assay [6], 57.2% (inactive). For the same compound, the growth is 72.2% (inactive) in assay [7] and 33.1% (inactive) in assay [8].

`CCSc1ccc2c(c1)N(CCCN1CCN(C)CC1)c1ccccc1S2`: the growth in assay [1] was 47% (inactive); in assay [2] it was 73.2% (inactive); in assay [3], -15.1% (active); in assay [4], 45.5% (inactive); in assay [5] it was 20.5% (inactive); in assay [6] it was 21.9% (inactive). In assay [8], the growth was 4.74% (active).

For the compound `COc1ccc(Cc2nc3cc(OC)c(OC)cc3c(=O)[nH]2)cc1`, the growth in assay [1] is 96% (inactive); in assay [2], 159% (inactive); in assay [3] it was 87.3% (inactive); in assay [4], 14.3% (inactive); in assay [5], 91.6% (inactive); in assay [6] it was 72.6% (inactive). The growth in assay [8] is 18.9% (inactive).

For `COc1cc(OC)c(/C=C/C(=O)c2ccc(Nc3ncnc4ccccc34)cc2)c(OC)c1`, the growth is 36.2% (inactive) in assay [1]; -29.3% (active) in assay [2]; -79.1% (active) in assay [3]; -66.8% (active) in assay [4]; 0.53% (active) in assay [5]; -33.7% (active) in assay [6]. The growth in assay [7] is 38.3% (inactive); in assay [8] it was 6.21% (active).

For `CC(Oc1ccc(C(=O)NS(=O)(=O)C(C)(C)C)cc1C(F)(F)F)c1ccc(Oc2ccccc2)cn1` (stereo unspecified), the growth in assay [1] is 60.5% (inactive); in assay [2] it was 67.2% (inactive); in assay [3], -4.12% (active); in assay [4], 58.4% (inactive); in assay [5], 38.9% (inactive); in assay [6], 60.1% (inactive). For the same compound, the growth in assay [8] is 52.7% (inactive).

Consider `O=C(N/N=C/c1cccnc1)c1ccccc1Nc1cccc(C(F)(F)F)c1`, for which the growth in assay [1] is 61.9% (inactive); in assay [2], 80.7% (inactive); in assay [3], 26.2% (inactive); in assay [4] it was 84.1% (inactive); in assay [5], 91.8% (inactive); in assay [6], 85.9% (inactive). Besides, in assay [8], the growth is 88.2% (inactive).

For `C=C1C(=O)O[C@H]2[C@H]1CC/C(COC(=O)CCCCCC(=O)OC/C1=C/CC[C@@]3(C)O[C@H]3[C@H]3OC(=O)C(=C)[C@@H]3CC1)=C\CC[C@@]1(C)O[C@@H]21`, the growth in assay [1] was 1.26% (active); in assay [2], 35.7% (inactive); in assay [3], 30.8% (inactive); in assay [4] it was 8.05% (active); in assay [5] it was 12.8% (inactive); in assay [6], -37.3% (active). In addition, the growth in assay [8] was 62.8% (inactive).

For `COc1cc(C2CC(c3cccc(Nc4ccncc4)c3)=NN2C(C)=O)cc(OC)c1OC` (stereo unspecified), the growth is 85.2% (inactive) in assay [1]; 103% (inactive) in assay [2]; 18.1% (inactive) in assay [3]; 87.8% (inactive) in assay [4]; 72.6% (inactive) in assay [5]; 71.2% (inactive) in assay [6]. In addition, the growth in assay [8] is 69.5% (inactive).

Consider `CCNC(=O)c1[nH]cc(-c2ccc(OC)cc2)c1-c1cc(OC)c(OC)c(OC)c1`, for which the growth in assay [1] is 27.7% (inactive); in assay [2] it was 72.5% (inactive); in assay [3] it was -4.43% (active); in assay [4], 31.4% (inactive); in assay [6], 15.3% (inactive); in assay [7] it was 89.2% (inactive). Further, the growth in assay [8] is 22.1% (inactive).

On to `Cc1ccccc1-c1cc(Cc2ccc(F)cc2)c(=O)[nH]n1`, for which the growth in assay [1] is 99% (inactive); in assay [2] it was 106% (inactive); in assay [3], 119% (inactive); in assay [4] it was 102% (inactive); in assay [5], 97.9% (inactive); in assay [6] it was 78.4% (inactive). Moreover, in assay [8], the growth was 123% (inactive).

On to `COc1cc2nc(-c3ccc(C(F)(F)F)cc3)cc(OCCN3CCC(O)CC3)c2cc1OC`, for which the growth was 74.9% (inactive) in assay [1]; 52.3% (inactive) in assay [2]; 94.4% (inactive) in assay [3]; 91.8% (inactive) in assay [4]; 93.1% (inactive) in assay [5]; 55.3% (inactive) in assay [6]. The growth in assay [8] was 86.8% (inactive).

For `CN1C(=O)N(C)[C@H]2NC(NN)=N[C@H]21`, the growth was 91.7% (inactive) in assay [1]; 101% (inactive) in assay [2]; 101% (inactive) in assay [3]; 103% (inactive) in assay [4]; 97.8% (inactive) in assay [5]; 96.9% (inactive) in assay [6]. For the same compound, in assay [8], the growth is 105% (inactive).

Consider `O=C1Nc2ccccc2/C1=N/c1nc(-c2ccc(Cl)cc2)cs1`, for which the growth in assay [1] is 43.4% (inactive); in assay [2], 63.8% (inactive); in assay [3], 72.4% (inactive); in assay [4], 68.5% (inactive); in assay [6], 59.1% (inactive); in assay [7], 86.4% (inactive). In assay [8], the growth was 70.8% (inactive).

Take `O=c1[nH]c(=O)[nH]c(=S)[nH]1`: the growth in assay [1] was 98.9% (inactive); in assay [2] it was 103% (inactive); in assay [3], 103% (inactive); in assay [4] it was 102% (inactive); in assay [5] it was 97.8% (inactive); in assay [6], 98.5% (inactive). Also, the growth in assay [8] is 102% (inactive).
